From PubChem BioAssay AID651658 (Broad Institute, 2012)
The whole screen tested about 340,000 compounds, of which about 5,100 (1.5%) were called active. Only a selection was taken, and actives are over-represented in it overall. A number with no mark means an inactive call.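 Rule for the calls: active = mean Tm shift, scaled 0 neutral to 100 positive control, at about 1.3% or above, every replicate too (limit read from the data); inconclusive = no clear call, values can overlap the other calls; inactive = the rest.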

Target: Fibroblast growth factor 22 (Homo sapiens) (UniProt Q9HCT0)
Sequence (Q9HCT0 whole entry, looked up): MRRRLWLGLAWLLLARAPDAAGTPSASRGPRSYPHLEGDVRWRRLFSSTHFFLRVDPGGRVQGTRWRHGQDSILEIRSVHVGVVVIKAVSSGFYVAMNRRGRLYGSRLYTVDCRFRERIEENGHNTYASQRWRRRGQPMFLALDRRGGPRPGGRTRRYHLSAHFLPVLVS
Assay: binders of human FGF22 protein, primary screen, FGF22 synaptogenesis inhibitor project, biophysical, thermal shift, single point (AID 651658)
Conditions: recombinant FGF22 thermal shift, SYPRO orange fluorescence; at 9.99 µM; active compounds read high; percent of sucrose octasulfate shift, DMSO zero

| Compound | activity (Tm shift, normalised) |
| --- | --- |
| C/C=C/c1ccc([C@H]2[C@@H](CO)N3CCCCN(C(=O)c4ccc(F)cc4)C[C@@H]23)cc1 | -0.174% |
| C/C(COc1ccccc1)=N\NC(=O)c1nnn(-c2nonc2N)c1-c1ccc(C)cc1 | 43.2% (active) |
| CCN(CC)S(=O)(=O)c1ccc(N2CCCC2)c(NS(=O)(=O)c2cccs2)c1 | -0.637% |
| CC(C)NC(=S)N1CCN(S(C)(=O)=O)CC1 | -0.113% |
| CO[C@@H]1CC[C@H]2CCN(C)C(=O)[C@@H](C)CN(C)C(=O)c3cccc(C#N)c3OC[C@@H]1O2 | -0.102% |
| O=C(NCCc1c[nH]c2ccccc12)c1cc2ccccc2oc1=O | 0.185% |
| COc1ccccc1-c1cnc2c(c1)C(=O)N([C@@H](C)CO)C[C@H](C)[C@H](CN(C)CC1CCOCC1)O2 | 0.358% |
| C[C@H]1CN([C@@H](C)CO)C(=O)c2cc(-c3ccncc3)cnc2O[C@H]1CN(C)C(=O)c1cccc(F)c1 | -0.103% |
| C[C@H]1CN([C@@H](C)CO)S(=O)(=O)c2ccc(C3=CCCC3)cc2O[C@H]1CN(C)C(=O)Cc1ccncc1 | 0.421% |
| CCC(=O)N(C)C[C@@H]1Oc2ncc(C#Cc3cccnc3)cc2C(=O)N([C@@H](C)CO)C[C@@H]1C | 0.101% |
| Cc1cc(C)n(S(=O)(=O)c2cccc([N+](=O)[O-])c2)n1 | -0.005% |
| COc1ccc(C(=O)CCc2ccccc2O)c(OC)c1 | -0.131% |
| N#C[C@@H]1[C@@H](c2ccccc2)[C@H](CO)N1C(=O)c1cc(Cl)cc(Cl)c1 | -0.051% |
| CN(C)C(=O)c1ccc(-c2ccc([C@@H]3[C@H](C#N)N(C(=O)C4CC4)[C@H]3CO)cc2)cc1 | 0.09% |
| C[C@H]1CN([C@@H](C)CO)S(=O)(=O)c2ccc(-c3ccccc3F)cc2O[C@H]1CN(C)C(=O)C1CC1 | 0.047% |
| COc1cccc(S(=O)(=O)N2C[C@H](O)COC[C@H]3O[C@@H](CC(=O)N4CCN(c5ccccc5)CC4)CC[C@@H]32)c1 | 0.06% |
| O=C(N/N=C/c1c[nH]c2ccccc12)c1cc2ccccc2o1 | 2.21% (active) |
| CN(C)C(=O)C[C@@H]1CC[C@H](NC(=O)NC2CCCC2)[C@H](CO)O1 | -0.148% |
| CN(C)c1ccc(/C=N/Nc2cc(N3CCOCC3)nc(N3CCOCC3)n2)cc1 | 43.5% (active) |
| C[C@@H]1CCCCO[C@@H](CN(C)C(=O)C2CCCCC2)[C@H](C)CN([C@H](C)CO)C(=O)c2cc(NC(=O)c3ccccc3)ccc2O1 | -0.449% |
| Cc1ccc(S(=O)(=O)N(C)C[C@@H]2Oc3cc(C4=CCCC4)ccc3S(=O)(=O)N([C@@H](C)CO)C[C@@H]2C)cc1 | 1.23% (active) |
| NC(=O)c1ccc(NC(=O)COC(=O)c2c3c(nc4ccccc24)/C(=C\c2ccc4c(c2)OCO4)CCC3)cc1 | -0.321% |
| COc1cccc(/C=C2/SC(=S)N(CC(=O)NC3C=CS(=O)(=O)C3)C2=O)c1 (stereo not given) | -0.111% |
| COCCN(C(=O)C(C)C)c1nnc(-c2ccc(C(C)(C)C)cc2)s1 | 1.53% (active) |

| Compound | activity (Tm shift, normalised) |
| --- | --- |
| COC(=O)N/N=C/c1ccc(-c2ccc(Cl)c(Cl)c2)o1 | -0.262% |
| CO[C@H]1CN(C)C(=O)c2cc(NS(=O)(=O)c3ccccc3)ccc2OC[C@H](C)NC[C@@H]1C | -0.185% |
| COc1ccc2c3c(n(C)c2c1)[C@@H](CO)NCC31CCN(CC2CCCC2)CC1 | -0.076% |
| CCC(=O)N1C[C@@H](C)[C@H](OC)CN(C)C(=O)c2ccc(NC(=O)c3ccc(F)cc3)cc2OC[C@@H]1C | -0.101% |
| CCC(C)(C)NC(=O)C(c1ccc(OC)cc1)N(C(=O)CCC(=O)Nc1cc(C)on1)c1ccc(OC)cc1OC (stereo not given) | 0.006% |
| C[C@@H]1CCCCO[C@H](CN(C)S(=O)(=O)c2cccs2)[C@@H](C)CN([C@@H](C)CO)C(=O)c2cc(NC(=O)NC3CCCCC3)ccc2O1 | -0.096% |
| COCCn1c(Cc2cccn2C)nnc1SCC(=O)Nc1nccs1 | 0.285% |
| Cc1cccc(C)c1NC(=O)CNC(=O)C1CCCC1 | -0.023% |
| COc1ccc(-n2nc(C(=O)Nc3cc(OC)c(OC)c(OC)c3)c3ccccc3c2=O)c(OC)c1 | 0.293% |
| CCN(CC)S(=O)(=O)c1ccc(Cl)c(C(=O)NC(C)C(c2cccs2)N2CCCC2)c1 (stereo not given) | 43.4% (active) |
| O=C(O)c1cccc(S(=O)(=O)Nc2ccc(O)cc2Sc2nc3ccccc3s2)c1 | 15.9% (active) |
| O=C(NCCc1c[nH]c2ccc(Cl)cc12)c1ccc([N+](=O)[O-])cc1 | -0.153% |
| COc1ccccc1-c1cnc2c(c1)C(=O)N([C@@H](C)CO)C[C@@H](C)[C@@H](CN(C)C(=O)c1cccnc1)O2 | -0.285% |
| Cc1ccc(S(=O)(=O)N(C)C[C@@H]2Oc3ccc(NS(=O)(=O)c4cccs4)cc3C(=O)N([C@@H](C)CO)C[C@H]2C)cc1 | -0.456% |
| COc1ccc(S(=O)(=O)N(C)C[C@H]2OCCCC[C@H](C)Oc3ccc(NC(=O)CCC(F)(F)F)cc3C(=O)N([C@@H](C)CO)C[C@@H]2C)cc1 | 0.44% |
| O=C(C[C@@H]1C=C[C@H](NC(=O)CN2CCOCC2)[C@@H](CO)O1)NC1CCC1 | 0.045% |
| CCCc1cn(CC[C@@H]2CC[C@@H](NC(=O)CCN3CCCCC3)[C@H](CO)O2)nn1 | 0.083% |
| O=C(O)CCC(=O)N(Cc1ccccc1)Cc1ccccc1 | -0.007% |
| COC(=O)[C@@H]1[C@@H](CO)[C@@H]2Cn3c(ccc(-c4ccc(OC)cc4)c3=O)[C@@H]2N1S(C)(=O)=O | -0.206% |
| O=S(=O)(c1cccs1)N1CCCc2nc(-c3ccc(Br)cc3)ccc21 | 0.061% |
| COc1ccccc1-c1ccc2c(c1)O[C@H](CN(C)C(=O)c1cccnc1)[C@H](C)CN([C@@H](C)CO)S2(=O)=O | -0.096% |
| COc1cc(CN(C)Cc2nc3cc(C(F)(F)F)ccc3c(=O)[nH]2)ccc1OC(F)F | -0.382% |
| C[C@@H]1CN([C@H](C)CO)C(=O)c2cc(NS(=O)(=O)c3ccccc3)ccc2O[C@@H](C)CCCCO[C@H]1CN(C)C(=O)C1CCCCC1 | -0.338% |
| O=C(Nn1cnnc1)c1ccc([N+](=O)[O-])cc1 | 42.7% |

| Compound | activity (Tm shift, normalised) |
| --- | --- |
| C[C@H](CO)N1C[C@H](C)[C@@H](CN(C)CC2CCCCC2)Oc2ccc(NC(=O)Cn3cnnn3)cc2CC1=O | -0.448% |
| C[C@H](CO)N1C[C@H](C)[C@H](CN(C)CC2CCCC2)Oc2ncc(-c3ccc(F)cc3)cc2C1=O | -0.41% |
| C/C=C/c1ccc([C@@H]2[C@H](CO)N(S(=O)(=O)Cc3ccccc3)C23CN(C(=O)C2CCOCC2)C3)cc1 | -0.098% |
| O=C(N[C@@H]1CC[C@@H](CCNS(=O)(=O)c2ccccc2Cl)O[C@@H]1CO)c1ccccc1 | -0.098% |
| COc1ccccc1C(=O)c1ccccc1C(=O)c1ccccc1 | 43.7% (active) |
| COCC(=O)N(C)C[C@H]1Oc2cc(C#C[C@@H](C)O)ccc2S(=O)(=O)N([C@@H](C)CO)C[C@@H]1C | 0.023% |
| CCC(=O)Nc1ccc2c(c1)C(=O)N(C)[C@@H]1CC[C@@H](CC(=O)NCc3ccccc3Cl)O[C@H]1CO2 | -0.111% |
| O=C(C[C@H]1C[C@H]2c3cc(NC(=O)CC4CC4)ccc3O[C@H]2[C@H](CO)O1)NCc1ccccn1 | 0.96% |
| CCn1c(SCC(=O)Nc2nccs2)nnc1-c1ccco1 | 43.5% (active) |
| COc1cccc(C2CC(c3ccccc3)=NN2S(=O)(=O)c2ccccc2)c1OC (stereo not given) | 44% (active) |
| CC(C)NC(=O)Nc1ccc2c(c1)C(=O)N([C@H](C)CO)C[C@@H](C)[C@@H](CN(C)Cc1ccncc1)O2 | 0.001% |
| C[C@@H]1CN([C@@H](C)CO)S(=O)(=O)c2ccc(C#CC3(O)CCCC3)cc2O[C@H]1CN(C)C(=O)c1ccncc1 | -0.043% |
| COCc1c(N)c(C)nc(Cl)c1C#N | 43% (active) |
| O=C(NCC(F)(F)F)[C@H]1[C@H](CO)[C@H]2Cn3c(ccc(-c4ccncc4)c3=O)[C@H]2N1Cc1ccncc1 | -0.221% |
| C(=N\Nc1ccc2ccccc2n1)/c1ccc2c(c1)OCO2 | 41.5% |
| Cc1ccccc1-c1cnc2c(c1)C(=O)N([C@H](C)CO)C[C@@H](C)[C@H](CN(C)C(=O)c1cccnc1)O2 | 0.163% |
| COc1cccc(NC(=O)c2nn(-c3ccc(OC)cc3OC)c(=O)c3ccccc23)c1 | 43.4% (active) |
| CC(=O)N1c2ccc(S(=O)(=O)N3CCC(C(=O)NC4CCCCC4C)CC3)cc2CC1C (stereo not given) | 0.24% |
| COc1ccc(NC(=O)N(C)C[C@H]2Oc3cc(-c4ccncc4)ccc3S(=O)(=O)N([C@@H](C)CO)C[C@H]2C)cc1 | -0.124% |
| Cc1ccc(S(=O)(=O)N(C)C)cc1NC(=O)c1n[nH]c(=O)c2ccccc12 | -0.104% |
| CO[C@@H]1CN(C)C(=O)c2cc(NC(=O)C3CC3)ccc2OC[C@@H](C)N(Cc2nccs2)C[C@@H]1C | 0.295% |
| CCOc1ncccc1C(=O)OCC(=O)Nc1cccc(S(=O)(=O)N2CCCCCC2)c1 | 0.065% |
